In PubChem BioAssay (NCATS):
Results filed as inconclusive are left out. Active and inactive are the calls of the source. Calls follow the shape of the full dose curve.

Tests used:
[1] = Primary qHTS for inhibitors of SARS-S pseudo-typed particle cell entry (AID 1479145); also: nearly all actives have a fitted effect of over 45% in size; as to activity change, negative = inhibition: series mostly up to about 57 µM
[2] = Primary qHTS for Huh7 cytotoxicity: counterscreen for inhibitors of MERS-S pseudotyped particle cell entry (AID 1479147)
[3] = Primary qHTS for inhibitors of MERS-S pseudo-typed particle cell entry (AID 1479149); also: nearly all actives have a fitted effect of over 60% in size; as to activity change, negative = inhibition: series mostly up to about 57 µM
[4] = Primary qHTS for Vero E6 cytotoxicity: counterscreen for inhibitors of SARS-S pseudo-typed particle cell entry (AID 1479150)
% is scaled to controls: 0 for no effect and ±100 for the full control effect.

CN1[C@@H]2CC[C@H]1CC(OC(=O)C(O)c1ccccc1)C2 (stereo partly drawn)
inactive: Potency [1] | Potency [2] | Potency [3] | Potency [4]

COc1ncnc(NS(=O)(=O)c2ccc(N)cc2)c1OC
inactive: Potency [1] | Potency [2] | Potency [3] | Potency [4]

O=C(O)CC(O)C(=O)O (stereo not drawn)
inactive: Potency [1] | Potency [2] | Potency [3] | Potency [4]

Nc1nc2c(ncn2CCC(CO)CO)c(=O)[nH]1
inactive: Potency [1] | Potency [2] | Potency [3] | Potency [4]

COC(=O)c1ccc2c(C(=Nc3ccc(N(C)C(=O)CN4CCN(C)CC4)cc3)c3ccccc3)c(O)[nH]c2c1
inactive: Potency [1] | Potency [2] | Potency [3] | Potency [4]

[O-][n+]1cccc(/C(Cl)=N/OC[C@@H](O)CN2CCCCC2)c1
inactive: Potency [1] | Potency [2] | Potency [3] | Potency [4]

CC(C)C[C@H](NC(=O)[C@@H](O)[C@H](N)Cc1ccccc1)C(=O)O
inactive: Potency [1] | Potency [2] | Potency [3] | Potency [4]

S=c1[nH]c2ccccc2s1
inactive: Potency [1] | Potency [2] | Potency [3] | Potency [4]

CC(=O)Oc1ccccc1C(=O)O
inactive: Potency [1] | Potency [2] | Potency [3] | Potency [4]

C=CCNC(N)=S
inactive: Potency [1] | Potency [2] | Potency [3] | Potency [4]

CCN1CCN(c2cc3c(cc2F)c(=O)c(C(=O)O)cn3C2CC2)CC1
inactive: Potency [1] | Potency [2] | Potency [3] | Potency [4]

CCCCC(CC)COC(=O)c1ccc(N(C)C)cc1 (stereo not drawn)
inactive: Potency [1] | Potency [2] | Potency [3] | Potency [4]

CC(=O)N[C@@H](CCC(N)=O)C(=O)O
inactive: Potency [1] | Potency [2] | Potency [3] | Potency [4]

CCCCCCCC(=O)OCC(O)CO (stereo not drawn)
inactive: Potency [1] | Potency [2] | Potency [3] | Potency [4]

Cn1c(NCCN(CCO)CCCc2ccc([N+](=O)[O-])cc2)cc(=O)n(C)c1=O
inactive: Potency [1] | Potency [2] | Potency [3] | Potency [4]

O=C(O)CNC(=O)CNC(=O)CNC(=O)CSC(=O)c1ccccc1
inactive: Potency [1] | Potency [2] | Potency [3] | Potency [4]

CCC(C)(Oc1ccc(C2(c3ccc(OC(C)(CC)C(=O)O)cc3)CCCCC2)cc1)C(=O)O (stereo not drawn)
inactive: Potency [1] | Potency [2] | Potency [3] | Potency [4]

CC(C)(C)c1nnc(NS(=O)(=O)c2ccccc2)s1
inactive: Potency [1] | Potency [2] | Potency [3]

CCc1c(C)[nH]c2c1C(=O)C(CN1CCOCC1)CC2 (stereo not drawn)
inactive: Potency [1] | Potency [2] | Potency [3] | Potency [4]

CN(C)CC/C=C1/c2ccccc2COc2ccc(CC(=O)O)cc21
inactive: Potency [1] | Potency [2] | Potency [3] | Potency [4]

c1ccc2[nH]ccc2c1
inactive: Potency [1] | Potency [2] | Potency [3] | Potency [4]

CC[N+](C)(CC)CCOC(=O)C(O)(c1ccccc1)C1CCCCC1 (stereo not drawn)
inactive: Potency [1] | Potency [2] | Potency [3] | Potency [4]

CC(=O)Nc1ccc(O)cc1
inactive: Potency [1] | Potency [2] | Potency [3] | Potency [4]

N#C/C(=C1\SCC(c2ccccc2Cl)S1)n1ccnc1 (stereo not drawn)
inactive: Potency [1] | Potency [2] | Potency [3] | Potency [4]

CS(=O)(=O)c1ccc(C(=O)Nc2ccc(Cl)c(-c3ccccn3)c2)c(Cl)c1
inactive: Potency [1] | Potency [2] | Potency [3] | Potency [4]

CCOc1cc(NC(C)=O)ccc1C(=O)OC
inactive: Potency [1] | Potency [2] | Potency [3] | Potency [4]

C[N+](C)(C)CC(=O)O
inactive: Potency [1] | Potency [2] | Potency [3] | Potency [4]

CC1=NN(c2ccccc2)C(=O)C1
inactive: Potency [1] | Potency [2] | Potency [3] | Potency [4]

CCCCCCCCCCC(CO)CCCCCCCC (stereo not drawn)
inactive: Potency [1] | Potency [2] | Potency [3] | Potency [4]

CC(=O)Oc1cccc(C)c1
inactive: Potency [1] | Potency [2] | Potency [3] | Potency [4]

Cc1c(C)c2c(c(C)c1OC(=O)c1cccnc1)CC[C@@](C)(CCC[C@H](C)CCC[C@H](C)CCCC(C)C)O2
inactive: Potency [1] | Potency [2] | Potency [3] | Potency [4]

O=C1NS(=O)(=O)c2ccccc21
inactive: Potency [1] | Potency [2] | Potency [3] | Potency [4]

CN(C(=O)C(Cl)Cl)c1ccc(OC(=O)c2ccco2)cc1
inactive: Potency [1] | Potency [2] | Potency [3] | Potency [4]

CCCCC(CC)COC(=O)/C=C/c1ccc(OC)cc1 (stereo not drawn)
inactive: Potency [1] | Potency [2] | Potency [3] | Potency [4]

NC(CO)C(=O)NNCc1ccc(O)c(O)c1O (stereo not drawn)
inactive: Potency [1] | Potency [2] | Potency [3] | Potency [4]

C/C(=C1\CCOC(=O)S1)N(C=O)Cc1cnc(C)nc1N
inactive: Potency [1] | Potency [2] | Potency [3] | Potency [4]

NCCCC(N)(C(=O)O)C(F)F (stereo not drawn)
inactive: Potency [1] | Potency [2] | Potency [3] | Potency [4]

CCOc1cc2ncc(C#N)c(Nc3ccc(OCc4ccccn4)c(Cl)c3)c2cc1NC(=O)/C=C/CN(C)C
inactive: outcome [2] inactive [at 11.4 µM] | activity change, negative = inhibition [3] -11.6% [at 11.4 µM] | activity change, negative = cytotoxicity [4] -35.9% [at 11.4 µM]

CS(=O)(=O)Nc1ccc([N+](=O)[O-])cc1Oc1ccccc1
inactive: Potency [2] | Potency [3] | Potency [4]
